According to ChEMBL document CHEMBL1961873, “Compounds: GSK PKIS; Assays: Nanosyn kinase panel” (2012):

Tests used:
[1] = target: Protein kinase C gamma type (Homo sapiens) (UniProt P05129); settings: at 1 µM;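 further: each value is an averaged percent inhibition of the enzyme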
[2] = target: T1, Protein kinase C iota type (Homo sapiens) (UniProt P41743); settings: at 0.1 µM
T1 sequence (whole entry): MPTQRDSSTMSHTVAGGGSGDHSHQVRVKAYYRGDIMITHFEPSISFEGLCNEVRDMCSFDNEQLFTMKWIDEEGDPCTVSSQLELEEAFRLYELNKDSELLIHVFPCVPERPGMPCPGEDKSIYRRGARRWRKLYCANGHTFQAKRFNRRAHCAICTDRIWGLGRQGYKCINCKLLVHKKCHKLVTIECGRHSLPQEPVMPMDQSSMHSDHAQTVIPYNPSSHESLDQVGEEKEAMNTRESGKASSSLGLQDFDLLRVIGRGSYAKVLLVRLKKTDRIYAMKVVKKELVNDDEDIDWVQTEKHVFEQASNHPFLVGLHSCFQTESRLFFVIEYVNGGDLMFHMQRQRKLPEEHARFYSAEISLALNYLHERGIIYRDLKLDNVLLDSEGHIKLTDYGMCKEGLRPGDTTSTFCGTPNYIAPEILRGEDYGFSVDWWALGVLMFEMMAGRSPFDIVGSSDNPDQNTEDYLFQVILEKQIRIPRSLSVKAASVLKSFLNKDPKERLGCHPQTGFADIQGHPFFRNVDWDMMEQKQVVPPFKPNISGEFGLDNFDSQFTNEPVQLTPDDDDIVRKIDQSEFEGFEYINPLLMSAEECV

[3] = target: T1, Protein kinase C iota type (Homo sapiens); settings: at 1 µM
[4] = target: Protein kinase C theta type (Homo sapiens) (UniProt Q04759); settings: at 0.1 µM
Sequence of Protein kinase C theta type (Homo sapiens) (Q04759 whole entry, looked up): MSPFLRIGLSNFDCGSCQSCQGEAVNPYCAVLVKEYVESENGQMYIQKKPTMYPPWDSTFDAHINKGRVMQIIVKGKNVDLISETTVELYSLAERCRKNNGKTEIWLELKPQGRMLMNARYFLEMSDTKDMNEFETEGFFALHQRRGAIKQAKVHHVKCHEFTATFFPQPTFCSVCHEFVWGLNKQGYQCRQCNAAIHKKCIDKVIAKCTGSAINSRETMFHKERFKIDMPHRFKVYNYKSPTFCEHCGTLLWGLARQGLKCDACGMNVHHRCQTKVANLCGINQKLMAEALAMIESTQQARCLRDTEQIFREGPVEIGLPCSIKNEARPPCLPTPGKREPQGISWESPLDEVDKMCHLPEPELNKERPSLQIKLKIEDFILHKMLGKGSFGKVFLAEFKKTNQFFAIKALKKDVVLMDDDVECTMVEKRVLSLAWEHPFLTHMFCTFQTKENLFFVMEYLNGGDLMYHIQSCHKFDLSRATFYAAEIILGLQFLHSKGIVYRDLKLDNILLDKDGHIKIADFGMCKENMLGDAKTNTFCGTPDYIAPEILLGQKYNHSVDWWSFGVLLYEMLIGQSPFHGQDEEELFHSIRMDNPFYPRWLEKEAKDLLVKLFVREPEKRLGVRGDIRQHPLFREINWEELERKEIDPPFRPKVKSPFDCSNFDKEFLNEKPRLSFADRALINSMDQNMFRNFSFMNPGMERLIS

[5] = target: Protein kinase C theta type (Homo sapiens) (UniProt Q04759); settings: at 1 µM
[6] = target: Protein kinase C beta type (Homo sapiens) (UniProt P05771); settings: at 0.1 µM
Sequence of Protein kinase C beta type (Homo sapiens) (P05771 2-671 limits assumed): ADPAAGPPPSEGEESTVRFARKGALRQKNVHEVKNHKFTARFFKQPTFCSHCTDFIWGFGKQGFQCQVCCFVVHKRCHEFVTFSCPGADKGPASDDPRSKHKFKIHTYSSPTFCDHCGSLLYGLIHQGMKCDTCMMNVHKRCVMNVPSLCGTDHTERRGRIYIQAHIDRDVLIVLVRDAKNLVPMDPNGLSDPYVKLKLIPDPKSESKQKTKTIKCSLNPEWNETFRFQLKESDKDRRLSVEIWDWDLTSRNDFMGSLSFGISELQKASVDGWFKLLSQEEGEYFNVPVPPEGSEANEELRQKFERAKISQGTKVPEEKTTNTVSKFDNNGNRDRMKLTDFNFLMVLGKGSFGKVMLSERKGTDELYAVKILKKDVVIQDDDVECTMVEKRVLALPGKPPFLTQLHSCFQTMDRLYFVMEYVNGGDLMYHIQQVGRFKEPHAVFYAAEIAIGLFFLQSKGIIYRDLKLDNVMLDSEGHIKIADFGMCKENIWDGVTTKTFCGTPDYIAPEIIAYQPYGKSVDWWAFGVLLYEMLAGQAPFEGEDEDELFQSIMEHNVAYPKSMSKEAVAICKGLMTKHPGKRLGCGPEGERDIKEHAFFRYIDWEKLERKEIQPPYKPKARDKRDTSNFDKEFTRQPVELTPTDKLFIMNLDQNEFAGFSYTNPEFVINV

[7] = target: Protein kinase C beta type (Homo sapiens) (UniProt P05771); settings: at 1 µM
[8] = target: T2, Serine/threonine-protein kinase D1 (Homo sapiens) (UniProt Q15139); settings: at 0.1 µM
T2 sequence (whole entry): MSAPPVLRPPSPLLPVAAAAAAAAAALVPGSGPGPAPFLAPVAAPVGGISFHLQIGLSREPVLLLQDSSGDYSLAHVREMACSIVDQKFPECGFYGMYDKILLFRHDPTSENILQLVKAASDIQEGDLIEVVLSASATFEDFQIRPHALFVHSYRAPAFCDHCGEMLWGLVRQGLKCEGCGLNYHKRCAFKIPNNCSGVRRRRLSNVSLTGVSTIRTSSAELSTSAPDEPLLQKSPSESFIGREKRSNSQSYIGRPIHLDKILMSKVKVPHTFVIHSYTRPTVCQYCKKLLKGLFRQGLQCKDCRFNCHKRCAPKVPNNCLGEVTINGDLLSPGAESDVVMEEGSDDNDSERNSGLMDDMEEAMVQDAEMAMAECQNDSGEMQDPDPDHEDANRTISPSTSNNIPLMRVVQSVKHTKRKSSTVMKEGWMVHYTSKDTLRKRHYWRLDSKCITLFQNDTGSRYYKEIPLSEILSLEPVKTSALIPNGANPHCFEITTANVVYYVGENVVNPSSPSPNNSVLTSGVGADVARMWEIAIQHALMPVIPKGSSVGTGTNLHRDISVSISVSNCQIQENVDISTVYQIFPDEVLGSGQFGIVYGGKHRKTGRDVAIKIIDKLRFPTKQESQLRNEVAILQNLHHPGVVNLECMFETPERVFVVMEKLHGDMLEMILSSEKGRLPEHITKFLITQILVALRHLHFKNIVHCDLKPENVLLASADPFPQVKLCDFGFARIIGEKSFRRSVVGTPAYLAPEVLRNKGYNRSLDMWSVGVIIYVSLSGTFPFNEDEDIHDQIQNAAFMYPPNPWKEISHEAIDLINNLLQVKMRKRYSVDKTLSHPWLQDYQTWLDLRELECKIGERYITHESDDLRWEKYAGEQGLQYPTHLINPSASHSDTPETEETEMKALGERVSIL

[9] = target: T2, Serine/threonine-protein kinase D1 (Homo sapiens); settings: at 1 µM
[10] = target: T3, Serine/threonine-protein kinase D2 (Homo sapiens) (UniProt Q9BZL6); settings: at 0.1 µM;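 further: reported percent inhibition values are means, part of the GSK PKIS kinase panel screen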
T3 sequence (whole entry): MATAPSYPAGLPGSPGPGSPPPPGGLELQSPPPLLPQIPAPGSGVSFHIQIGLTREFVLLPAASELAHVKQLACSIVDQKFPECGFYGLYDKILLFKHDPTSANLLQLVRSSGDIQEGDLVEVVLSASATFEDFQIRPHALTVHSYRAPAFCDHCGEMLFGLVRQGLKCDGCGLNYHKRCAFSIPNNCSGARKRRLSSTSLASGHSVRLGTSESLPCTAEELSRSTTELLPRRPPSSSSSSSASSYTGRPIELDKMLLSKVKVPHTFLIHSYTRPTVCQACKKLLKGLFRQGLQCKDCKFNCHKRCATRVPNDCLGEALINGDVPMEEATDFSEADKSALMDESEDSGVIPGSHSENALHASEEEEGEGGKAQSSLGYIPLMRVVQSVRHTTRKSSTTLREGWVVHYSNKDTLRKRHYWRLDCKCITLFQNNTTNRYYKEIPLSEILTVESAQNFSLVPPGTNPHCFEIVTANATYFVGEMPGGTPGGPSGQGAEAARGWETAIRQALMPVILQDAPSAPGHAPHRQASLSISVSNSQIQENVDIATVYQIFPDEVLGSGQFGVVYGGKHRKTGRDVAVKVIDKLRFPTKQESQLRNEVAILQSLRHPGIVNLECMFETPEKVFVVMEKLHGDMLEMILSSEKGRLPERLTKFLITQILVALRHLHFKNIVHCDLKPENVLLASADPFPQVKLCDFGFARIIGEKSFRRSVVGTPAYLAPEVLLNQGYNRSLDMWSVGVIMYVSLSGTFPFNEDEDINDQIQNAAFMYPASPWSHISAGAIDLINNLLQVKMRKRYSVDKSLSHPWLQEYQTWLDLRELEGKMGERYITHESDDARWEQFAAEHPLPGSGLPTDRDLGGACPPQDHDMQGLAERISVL

Row | SMILES | inhibition [1] [%] | inhibition [2] [%] | inhibition [3] [%] | inhibition [4] [%] | inhibition [5] [%] | inhibition [6] [%] | inhibition [7] [%] | inhibition [8] [%] | inhibition [9] [%] | inhibition [10] [%]
1 | NS(=O)(=O)c1ccc(N/N=C2\C(=O)Nc3ccc4ncccc4c32)cc1 | 11.8 | -0.86 | 1.52 | 2.1 | 11.8 | 1.28 | 3.78 | 12.6 | 62.2 | 9.02
2 | c1ccc(COc2ccc(Nc3ncnc4ccc(-c5ccco5)cc34)cc2)cc1 | 0.84 | -1.29 | -0.86 | -2.6 | -0.62 | 0.49 | 0.58 | 1.25 | 0.71 | 3.12
3 | CC(=O)Nc1cccc(C#Cc2cncnc2Nc2ccc(OCc3cccc(F)c3)c(Cl)c2)c1 | 3.97 | 0.27 | 2.04 | 0.62 | -0.6 | 1.6 | 0.79 | 1.8 | 2.69 | 1.88
4 | CCn1c(-c2nonc2N)nc2c(C#CC(C)(C)O)nc(OC[C@H](N)c3ccccc3)cc21 | 45.5 | 0.16 | 3.1 | 55.1 | 82.7 | 16.3 | 59.4 | 5.85 | 29.9 | 5.65
5 | O=C(Nc1n[nH]c2cc(-c3ccc(F)cc3)ccc12)C1CC1 | 5.71 | 2.42 | 3.67 | 3 | 5.04 | 2.1 | 4.04 | 3.02 | 5.62 | 2.7
6 | COC(=O)Nc1nc2ccc(S(=O)(=O)c3ccc(NC(=O)Nc4cc(C(F)(F)F)ccc4F)cc3)cc2[nH]1 | 1.8 | 0.65 | 1.49 | 0.7 | -0.17 | 0.33 | 0.07 | 2.33 | 5.18 | 2.66
7 | CCNC(=O)O[C@H]1CN[C@H](C#Cc2cc3ncnc(Nc4ccc(OCc5cccc(F)c5)c(Cl)c4)c3s2)C1 | 3.31 | 1.37 | 3.17 | 1.01 | 0.75 | -0.74 | 0.7 | 2.66 | 4.66 | 2.15
8 | CS(=O)(=O)CCNCc1coc(-c2ccc3ncnc(Nc4ccc(OCc5ccccc5)cc4)c3c2)c1 | 4.91 | 1.33 | 0.97 | 1.31 | 1.25 | -0.17 | 1.35 | 1.97 | 2.95 | 2.53
9 | Cc1ccc2c(-c3ccnc(Nc4ccccc4)n3)c(-c3ccc(F)cc3)nn2n1 | 2.17 | 1.43 | 3.68 | 1.21 | 1.16 | 1.79 | 12.3 | 10.1 | 70.6 | 24.6
10 | Nc1nc(-c2cccc(Cl)c2)c(-c2ccc3ncccc3n2)s1 | 6.65 | 2.71 | 1.25 | 4.95 | 5.67 | 2.82 | 2.11 | 5.85 | 35 | 7.33
11 | CCN(CC)S(=O)(=O)c1ccc(OC)c(Nc2ncc(-c3ccccc3)o2)c1 | 3.98 | 0.63 | -0.91 | 1.36 | 1.38 | 0.23 | 1.41 | 1.66 | 0.39 | 0.75
12 | CS(=O)(=O)CCNCc1ccc(-c2ccc3ncnc(Nc4ccc(OCc5ccccc5)c(C(F)(F)F)c4)c3c2)o1 | 0.29 | 1.93 | 2.76 | 1.99 | 1.95 | 1.11 | 1.5 | 3.89 | 5.55 | 3.28
13 | FC(F)(F)c1cccc(-c2nn3ncccc3c2-c2ccnc(Nc3ccc4c(c3)OCCO4)n2)c1 | 2.4 | -1.47 | 2.18 | 0.59 | -0.24 | 0.37 | 0.77 | 3.4 | 33.6 | 5.98
14 | CC(=O)NCc1cccc(C#Cc2cncnc2Nc2ccc(OCc3cccc(F)c3)c(Cl)c2)c1 | 1.3 | 0.84 | 0.45 | 0.15 | -0.29 | 0.7 | 0.37 | 3.28 | 2.11 | 0.45
15 | CCn1c(-c2nonc2N)nc2c(C#CC(C)(C)O)ncc(OC3CCNCC3)c21 | 89.5 | -0.03 | 6.53 | 38 | 81.5 | 19.7 | 61.7 | 4.17 | 13.4 | 3.98
16 | CCCN(CCS(C)(=O)=O)Cc1ccc(-c2ccc3ncnc(Nc4ccc(OCc5cccc(F)c5)c(Cl)c4)c3c2)o1 | 2.5 | 1.67 | -0.59 | 0.4 | 0.62 | 1.13 | 2.02 | 1.1 | 2.52 | 0.95
